Drawing on PubChem BioAssay AID602384 (National Center for Advancing Translational Sciences (NCATS), 2012), this text covers Potency for 5 compounds.

Each structure is given as a SMILES string. The source made the active and inactive calls. Calls follow the shape of the dose curve; as a rule, active = well fitted curve in the direction sought with a large enough effect; inactive = no such curve, though single readings can be large or run the other way.

Chain of Pyruvate kinase PKM (Homo sapiens) (P14618 whole entry, looked up, canonical isoform): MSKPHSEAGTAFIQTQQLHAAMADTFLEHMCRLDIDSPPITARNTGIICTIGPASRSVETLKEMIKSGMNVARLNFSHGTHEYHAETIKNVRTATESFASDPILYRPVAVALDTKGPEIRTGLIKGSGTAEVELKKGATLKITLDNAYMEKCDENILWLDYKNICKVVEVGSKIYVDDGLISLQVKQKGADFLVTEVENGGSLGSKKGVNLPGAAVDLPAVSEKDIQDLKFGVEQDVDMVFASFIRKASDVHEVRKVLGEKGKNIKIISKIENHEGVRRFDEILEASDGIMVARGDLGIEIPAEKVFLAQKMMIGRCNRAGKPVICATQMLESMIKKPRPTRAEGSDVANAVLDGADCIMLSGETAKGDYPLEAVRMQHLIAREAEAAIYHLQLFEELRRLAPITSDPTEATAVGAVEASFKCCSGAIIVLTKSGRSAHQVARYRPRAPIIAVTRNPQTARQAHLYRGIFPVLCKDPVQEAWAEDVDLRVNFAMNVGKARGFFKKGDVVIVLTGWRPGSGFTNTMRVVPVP

This assay concerns the target Pyruvate kinase PKM (Homo sapiens) (UniProt P14618). Kind of assay: qHTS for Activators of Human Muscle Isoform 2 Pyruvate Kinase: Extended Characterization. To be noted: purified PKM2, ATP production, Kinase-Glo luminescence. The protocol: Human pyruvate kinase muscle 2 (hPK-M2) enzyme was supplied as a highly purified (>95% pure) preparation from Harvard Medical School and assayed for its ability to generate ATP from ADP using phosphoenolpyruvate (PEP) as a substrate. ATP generation was detected in a coupled reaction by luciferase-mediated luminescence, an ATP-dependent process. Pyruvate kinase substrates, PEP and ADP, were present in the assay at Km and approximately 10-fold below Km respectively. The enzyme was assayed at an intermediate level of activity to screen for both inhibitors and activators. NIH Chemical Genomics Center [NCGC] NIH Molecular Libraries Probe Centers Network [MLPCN] MLPCN Grant: MH085679 Assay Submitter (PI): Matthew G. Vander Heiden, Harvard Medical School
Three uL of substrate mix (at r.t.) in assay buffer (50 mM Imidazole pH7.2, 50 mM KCl, 7 mM MgCl2, 0.01% Tween 20, 0.05% BSA) was dispensed into white solid bottom 1,536 well microtiter plates so that the final concentrations of substrates in the assay were 0.1 mM ADP and 0.5 mM PEP. 23 nL of compound were delivered by a pin tool and 1 uL of enzyme mix (final concentration of 0.1 nM) in assay buffer (4 degree Celsius) was added. Plates were incubated at room temperature for 1 hour. Two uL of detection mix (Kinase-Glo, Promega; at 4 degree Celsius protected from light) was added and luminescence read by a ViewLux (Perkin Elmer) at 1 second exposure/plate. Data were normalized to the uninhibited (column 3) and AC100 inhibition (no enzyme in column 2). To monitor activation, the first column contained a titration of the activator, NCGC00031955-03 (16-point 1:2 dilutions in duplicate starting at 57 uM) and the first 16 rows of column 4 contained 57 uM of NCGC00031955-03.
(In general: qHTS replaces the single test concentration by a dilution series.)
As for `Cc1cc2c(s1)c1cnn(Cc3cc(F)ccc3F)c(=O)c1n2C`, the Potency was 1120 nM (active).
Turning to `Cc1cc2c(s1)c1cnn(Cc3c(Cl)ccc(C)c3F)c(=O)c1n2C`, the Potency is 1260 nM (active).
With `Cc1cc2c(s1)c1cnn(Cc3cc(F)c(F)cc3F)c(=O)c1n2C`, the Potency is 1120 nM (active).
The value for `COc1cccc(Cn2ncc3c4sc(S(C)=O)cc4n(C)c3c2=O)c1` (stereo not given) was 73 nM (active); that for `Cc1cc2c(s1)c1cnn(Cc3ccc(F)cc3F)c(=O)c1n2C` was 891 nM (active).
